Data reported in the supplement of paper PMC6555819.

test system: PPARg:RXRa (NR concentration 180 nM, RXRa partner concentration 90 nM); assay: PBM binding z-score (relative to random genomic background probes); higher = stronger binding; sequences stand for … in GC…GCGATTGACAGCGTAGAATGAAGG
In short: (§1)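 Custom Agilent 4×180K protein-binding microarrays carried double-stranded probes. Their 34-nt variable regions held direct-repeat seeds, single-nucleotide variants, half-site ablations and random human genomic background sequences. Arrays were incubated 1 h with ligand-free nuclear receptor dimers in PBS pH 7.4, 2% milk, 0.02% Triton X-100, 1 mM DTT, 0.2 mg/mL BSA and 0.4 mg/ml salmon testes DNA. Antibodies against each partner (one per run) detected binding, and scanned fluorescence was regression-normalized. Binding z-scores use random background probes as reference.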

| Sequence | PBM binding z-score |
| --- | --- |
| ATCTCTAGGTGAAGTTCAGTGAAAGATCGATAGA | 1.57 |
| CCGACTGGGGCAGAAAGTTTACCATACCATCCGG | 0.681 |
| ACAGACAGGTGATGAAGGTAACTAAGGCTATCAT | 0.606 |
| GCATGTAGATCAAGGTTAAGAAAGACTAAGCTAA | 1.33 |
| TCTTGTAGATCAACAGGAGGTCAAGAAAGATCGA | 1.04 |
| CTTGCTAGGTCAATGGTCAGCTAAAGCAGCTCGC | 5.43 |
| TCGAGTAGGTTCGTCGGGGCATTCAGCCAACATA | -0.436 |
| ATCTCTGGGTAACAAGTTCAGTGAAAGAGAGGAC | 1.62 |
| TAGCCCAGGTCAGATCGGGCCAGTATACGCTATA | 0.632 |
| TGTCAAAGTTCAATGGTAACGTAAGTATCCACAC | 6.86 |
| CGAACGAGGGCATGAGTTGATAGCAAATGCCGAT | 1.35 |
| CGTCCAAGGTCATAGGAGGTCAGGGAAGACAGAT | 6.03 |
| GCTGCTTGGTCAACTGATGGTCAGCTAAAGCTCG | -0.68 |
| ATCTCTAGGAAACCAAGTTCAGTGAATGCCGAAC | -0.0218 |
| CCTGCTAGGTCATGGTCATCTAATCTACAGTATG | 2.73 |
| TAGCCTATGTCATTGGGCCAGTATAGTACGCATC | 0.577 |
| CGAACTAGGTCAGAACAGGACACTGAAGGATGAT | 5.08 |
| GCTCGGAGGACAAGGTCAGATCTTTGTCCGTAGA | 0.835 |
| AGAATGAGGTTATTACGATCAGGGAATTGCGGTC | 1.55 |
| TCATATACGTAAAAGGTGAAAGTCGGTGTGGTAA | 1.68 |

| Sequence | PBM binding z-score |
| --- | --- |
| CCTAGTGGGCCACGAAAGGTCATTGATTCAGTGA | 4.51 |
| TCTTGTAGTTCAATAGAGGTTAAGAAAGTGCGCT | -0.0212 |
| ACAGACAGGTGATAAAGGTAACTCAGGCTATCAT | 1.15 |
| CCTACTGGGTCATCAGGTCATTGATATCAACGTT | 7.61 |
| TCATCTAGGTAAAAGGTGAAAGTCGGTGTGGTAA | 10 |
| CAGCCTAGGTCAGGCCCAGTATAGGAGGAACGTT | 0.633 |
| AATACAGGGTCATCGTAAGCCAGAGTACGCACAG | 6.63 |
| CCTACTGGGCCACGAACGGTCATTGATTCAGTGA | 1.47 |
| GCGACTTGGGCAAAGCAGGTTACCATAAGGTTGG | 0.451 |
| TCTAGTAGGTTAGTCGGGGCATTCAGCCAACATA | 0.856 |
| AGAACGAGGGCACGCTCAGTTGATAGCAGAGTAG | 2.08 |
| CGTACTAGGTCATTGACAGGACAGTGAATAGTAA | 6.36 |
| ATCGAAAGGTCGAGGTGAGCATAGAGAAAGGGAA | 3.46 |
| TCATATAGGTAAAGGTGCAAGTCGAACGATATGA | 4.36 |
| TCTAGTTGGTCACGGAGGTCACTCACGACGGGTA | 2.52 |
| GCGACTGGGGCATAAGCAGGTTACCATAACTTAA | 1.62 |
| AATACAGGCTCATCGTAGGCCAGAGTACGCACAG | 0.784 |
| CGTACAAGGTCAGCAGGTCAGTGAAAGCGACGTG | 5.54 |
| ACAGACAGGTGAGTGAAGGGAACTCAGCTGGACG | 0.513 |
| CCTACTGGGCCAAAAAGGTCCTTGATGCCGATAA | 0.195 |

test system: PPARg:RXRa 270nM:90nM, anti-RXR (NR concentration 270 nM, RXRa partner concentration 90 nM); assay: as above
In short: as §1

| Sequence | PBM binding z-score |
| --- | --- |
| ATCTCTAGGTGAAGTTCAGTGAAAGATCGATAGA | 1.74 |
| CCGACTGGGGCAGAAAGTTTACCATACCATCCGG | 0.251 |
| ACAGACAGGTGATGAAGGTAACTAAGGCTATCAT | 0.00614 |
| GCATGTAGATCAAGGTTAAGAAAGACTAAGCTAA | 2 |
| TCTTGTAGATCAACAGGAGGTCAAGAAAGATCGA | 2.25 |
| CTTGCTAGGTCAATGGTCAGCTAAAGCAGCTCGC | 5.94 |
| TCGAGTAGGTTCGTCGGGGCATTCAGCCAACATA | 0.394 |
| ATCTCTGGGTAACAAGTTCAGTGAAAGAGAGGAC | 1.83 |
| TAGCCCAGGTCAGATCGGGCCAGTATACGCTATA | 0.728 |
| TGTCAAAGTTCAATGGTAACGTAAGTATCCACAC | 6.53 |
| CGAACGAGGGCATGAGTTGATAGCAAATGCCGAT | 1.57 |
| CGTCCAAGGTCATAGGAGGTCAGGGAAGACAGAT | 5.99 |
| GCTGCTTGGTCAACTGATGGTCAGCTAAAGCTCG | -0.367 |
| ATCTCTAGGAAACCAAGTTCAGTGAATGCCGAAC | 0.0648 |
| CCTGCTAGGTCATGGTCATCTAATCTACAGTATG | 3.03 |
| TAGCCTATGTCATTGGGCCAGTATAGTACGCATC | 0.178 |
| CGAACTAGGTCAGAACAGGACACTGAAGGATGAT | 4.56 |
| GCTCGGAGGACAAGGTCAGATCTTTGTCCGTAGA | 1.44 |
| AGAATGAGGTTATTACGATCAGGGAATTGCGGTC | 1.88 |
| TCATATACGTAAAAGGTGAAAGTCGGTGTGGTAA | 3.88 |

| Sequence | PBM binding z-score |
| --- | --- |
| CCTAGTGGGCCACGAAAGGTCATTGATTCAGTGA | 4.88 |
| TCTTGTAGTTCAATAGAGGTTAAGAAAGTGCGCT | 1.83 |
| ACAGACAGGTGATAAAGGTAACTCAGGCTATCAT | 1.47 |
| CCTACTGGGTCATCAGGTCATTGATATCAACGTT | 6.52 |
| TCATCTAGGTAAAAGGTGAAAGTCGGTGTGGTAA | 9.2 |
| CAGCCTAGGTCAGGCCCAGTATAGGAGGAACGTT | 0.673 |
| AATACAGGGTCATCGTAAGCCAGAGTACGCACAG | 5.96 |
| CCTACTGGGCCACGAACGGTCATTGATTCAGTGA | 1.36 |
| GCGACTTGGGCAAAGCAGGTTACCATAAGGTTGG | -0.351 |
| TCTAGTAGGTTAGTCGGGGCATTCAGCCAACATA | 2.5 |
| AGAACGAGGGCACGCTCAGTTGATAGCAGAGTAG | 1.64 |
| CGTACTAGGTCATTGACAGGACAGTGAATAGTAA | 5.47 |
| ATCGAAAGGTCGAGGTGAGCATAGAGAAAGGGAA | 3.8 |
| TCATATAGGTAAAGGTGCAAGTCGAACGATATGA | 5.55 |
| TCTAGTTGGTCACGGAGGTCACTCACGACGGGTA | 3.55 |
| GCGACTGGGGCATAAGCAGGTTACCATAACTTAA | 2.1 |
| AATACAGGCTCATCGTAGGCCAGAGTACGCACAG | -0.256 |
| CGTACAAGGTCAGCAGGTCAGTGAAAGCGACGTG | 5.17 |
| ACAGACAGGTGAGTGAAGGGAACTCAGCTGGACG | -0.458 |
| CCTACTGGGCCAAAAAGGTCCTTGATGCCGATAA | 0.889 |
